Several values for one entry are separate records, joined by “and”; a condition that tells them apart may be missing. Equal entries are not always repeated. A number with no mark means an inactive call. Results filed as inconclusive are left out. Activity calls are given as the source filed them. Unless noted, the call rests on the fitted dose curve; in most records, active means well fitted curve in the direction sought with a large enough effect in the repeat runs; inconclusive means weak or mixed curves; inactive means no such curve, though single readings can be large; an effect the other way counts as inactive or inconclusive.

Experiment [1] is described as follows: qHTS assay for small molecule agonists of the p53 signaling pathway - cell viability (AID 651633; calls by dose curve; further: nearly all actives have a fitted effect of over 30% in size; further: potency means the concentration at half of the fitted maximal effect). A digest of the protocol: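 p53RE-bla cells were treated with compound for 16 hours at 37 C. Cytotoxicity was then measured as CellTiter-Glo luminescence after 30 min at room temperature.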
Experiment [2] can be described thus: qHTS assay for small molecule disruptors of the mitochondrial membrane potential - cell viability (AID 720634; calls by dose curve; further: nearly all actives have a fitted effect of over 20% in size; further: potency means the concentration at half of the fitted maximal effect). In a few lines:
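Cytotoxicity was measured by ATP quantitation in HepG2 wells that had first been treated with compound for 1 hr and stained with m-MPI dye; CellTiter-Glo incubation was 30 min at room temperature.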
On the technique in general: Quantitative high-throughput screening tests each substance at several concentrations.

A short description of experiment [3]: qHTS assay for small molecule disruptors of the mitochondrial membrane potential (AID 720635). Further: potency means the concentration at half of the fitted maximal effect. In a few lines: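 HepG2 cells exposed to compound 1 hr at 37C, then Mito-MPS dye 30 min. Ratio read of aggregate (540/590 nm) versus monomer (490/535 nm) fluorescence.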
Experiment [4] can be described thus: qHTS assay to test for compound auto fluorescence at 590 nm (red) in HepG2 cells (AID 720674). In a few lines: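 Fluorescence at 590 nm emission following 540 nm excitation was recorded from HepG2 wells one hour after compound transfer, with DMSO-only wells as vehicle and Rose Bengal sodium equivalency as the scale.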
A short description of experiment [5]: qHTS assay to test for compound auto fluorescence at 535 nm (green) in HepG2 cells (AID 720675).
A short description of experiment [6]: qHTS assay to test for compound auto fluorescence at 460 nm (blue) in HEK293 cells (AID 720678). Further: potency means the concentration at half of the fitted maximal effect. A digest of the protocol:
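Measured: blue fluorescence (Ex 405/Em 460 nm) of compound-treated HEK293 cells, incubated overnight at 37C with 5% CO2 and scaled to triamterene equivalents.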

Experiment [7] is described as follows: qHTS assay to test for compound auto fluorescence at 590 nm (red) in HEK293 cells (AID 720679). A digest of the protocol: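 Using HEK293 cells at 2,000 per well, the screen added 23 nL of each compound after cell attachment and incubated overnight (37C, 5% CO2). The plate reader then captured red-label fluorescence, Ex/Em 540/590nm.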
Experiment [8] is described as follows: qHTS assay to test for compound auto fluorescence at 535 nm (green) in HEK293 cells (AID 720680).
A short description of experiment [9]: qHTS assay to test for compound auto fluorescence at 460 nm (blue) in HEK293 cell free culture (AID 720681). Further: potency means the concentration at half of the fitted maximal effect. In a few lines:
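Compounds were added to cell-free DMEM with 10% FBS and fluorescence read directly. The blue channel used 405 nm excitation and 460 nm emission, with triamterene as the reference fluorophore.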

Experiment [10] can be described thus: qHTS assay to test for compound auto fluorescence at 535 nm (green) in HEK293 cell free culture (AID 720682). A digest of the protocol: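 Compounds were pin-transferred into cell-free DMEM with 10% FBS, and green fluorescence was read at excitation 485 nm and emission 535 nm. Intensities were expressed as fluorescein-equivalent values.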
Experiment [11] can be described thus: qHTS assay to test for compound auto fluorescence at 590 nm (red) in HEK293 cell free culture (AID 720683). A digest of the protocol:
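Cell-free wells of DMEM with 10% FBS received compound, and intrinsic fluorescence was read at excitation/emission 540/590 nm. Values expressed as equivalence to Rose Bengal sodium.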

Experiment [12] is described as follows: qHTS assay to test for compound auto fluorescence at 590 nm (red) in HepG2 cell free culture (AID 720684). In a few lines: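 Auto fluorescence equivalency versus Rose Bengal sodium, red channel Ex/Em 540/590 nm; compounds in cell-free MEM/10% FBS; DMSO vehicle control.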
Experiment [13] can be described thus: qHTS assay to test for compound auto fluorescence at 460 nm (blue) in HepG2 cell free culture (AID 720685). Further: potency means the concentration at half of the fitted maximal effect. A digest of the protocol: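 Cell-free plates of MEM plus 10% FBS received 23 nL compound or DMSO vehicle; blue-channel (405/460 nm) intensity scored against triamterene as reference fluorophore.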
Experiment [14] can be described thus: qHTS assay to test for compound auto fluorescence at 535 nm (green) in HepG2 cell free culture (AID 720686).
A short description of experiment [15]: qHTS assay to test for compound auto fluorescence at 460 nm (blue) in HepG2 cells (AID 720687). Further: potency means the concentration at half of the fitted maximal effect. In a few lines:
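HepG2 cells in MEM with 10% FBS, attached overnight at 37 C, were exposed to compound or DMSO for 1 hr at 37 C, 5% CO2. Blue fluorescence was read at 405/460 nm, with triamterene as reference fluorophore.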

Experiment [16] is described as follows: qHTS assay for small molecules that induce genotoxicity in human embryonic kidney cells expressing luciferase-tagged ATAD5 - cell viability (AID 651634; calls by dose curve; further: nearly all actives have a fitted effect of over 25% in size; further: potency means the concentration at half of the fitted maximal effect). A digest of the protocol:
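Cells (HEK293T, luciferase-tagged ATAD5) are seeded at 2,000 per well, dosed with compound or DMSO vehicle, and incubated 15.5 hr at 37C and 5% CO2. CellTiter-Fluor is added for 30 min before fluorescence is measured.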

Experiment [17] has as its target Glucocorticoid receptor (Homo sapiens) (UniProt P04150). Briefly: qHTS assay to identify small molecule agonists of the glucocorticoid receptor (GR) signaling pathway (AID 720691; active means well fitted activation curve with a large enough effect in the signal ratio in the repeat runs, not every such curve was filed as active; the % refers to the signal ratio). A digest of the protocol:
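Steps: seed GR-bla HeLa cells, incubate 4 h at 37 C/5% CO2; pin-transfer DMSO-dissolved compounds; incubate 18 h at 37 C; add LiveBLAzer B/G FRET substrate; after 2 h at room temperature, measure fluorescence.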

Experiment [18] in a line: qHTS assay for small molecules that induce genotoxicity in human embryonic kidney cells expressing luciferase-tagged ATAD5 (AID 651632). Further: nearly all actives have a fitted effect of over 15% in size. In a few lines: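 Cells were seeded at 2,000 per well, dosed with compound, and incubated 16 hr at 37C in 5% CO2. Luciferase activity was then quantified after a 30 min room-temperature incubation with Amplite.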
Tags describe the fitted curve by direction and shape or compound fluorescence and quenching.

Glucocorticoid receptor (Homo sapiens), sequence (P04150 whole entry, looked up): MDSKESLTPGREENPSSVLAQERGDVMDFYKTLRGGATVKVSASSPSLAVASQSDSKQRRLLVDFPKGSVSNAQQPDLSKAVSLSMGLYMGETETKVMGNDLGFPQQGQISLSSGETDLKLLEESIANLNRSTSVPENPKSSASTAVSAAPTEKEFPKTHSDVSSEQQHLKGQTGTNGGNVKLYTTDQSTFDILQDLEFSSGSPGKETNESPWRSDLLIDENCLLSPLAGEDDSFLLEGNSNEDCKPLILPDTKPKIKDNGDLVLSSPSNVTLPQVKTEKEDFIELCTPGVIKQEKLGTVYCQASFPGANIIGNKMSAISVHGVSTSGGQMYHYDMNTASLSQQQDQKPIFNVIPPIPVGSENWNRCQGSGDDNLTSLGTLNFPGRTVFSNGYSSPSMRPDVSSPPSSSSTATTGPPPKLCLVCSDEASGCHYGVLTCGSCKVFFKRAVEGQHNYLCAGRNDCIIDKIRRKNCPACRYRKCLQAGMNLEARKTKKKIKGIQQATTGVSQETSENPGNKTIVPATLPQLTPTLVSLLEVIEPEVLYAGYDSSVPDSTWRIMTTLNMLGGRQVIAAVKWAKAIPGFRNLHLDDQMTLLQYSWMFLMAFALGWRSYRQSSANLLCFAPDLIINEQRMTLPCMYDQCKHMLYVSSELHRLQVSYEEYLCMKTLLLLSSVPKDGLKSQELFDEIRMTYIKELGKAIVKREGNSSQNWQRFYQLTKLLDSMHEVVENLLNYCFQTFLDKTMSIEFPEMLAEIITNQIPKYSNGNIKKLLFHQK

`Nc1ccc2cc3ccccc3cc2c1`: the Potency entry in experiment [1], in [2], in [5], in [8], in [10] and in experiment [14] was “inactive” in each case. For the same compound, the Potency was 1.39 µM (active) and 1.37 µM (active) in experiment [3]; 44.7 µM [fluorescent] (active) in [6]; 39.8 µM (active) in experiment [9]; 39.8 µM [fluorescent] (active) in experiment [13]; 39.8 µM [fluorescent] (active) in [15]. Besides, the compound was classed as inactive in experiment [4], in experiment [7], in experiment [11] and in [12].
`C1COC(NC(C2CC2)C2CC2)=N1`: the Potency result in experiment [1], in experiment [16], in [2], in [3], in [5] and in [6] was “inactive” each time. Further, the Potency entry in experiment [8], in experiment [9], in experiment [10], in experiment [13], in experiment [14] and in experiment [15] was “inactive” in each case. Besides, the result in [4], in experiment [11] and in experiment [12] was inactive.
For the compound `Cc1ccc(S(=O)(=O)Oc2ccc(N=Nc3ccc(-c4ccc(N=Nc5c(O)ccc6cc(S(=O)(=O)O)cc(S(=O)(=O)O)c56)c(C)c4)cc3C)cc2)cc1`, the Potency result in [1], in [2], in experiment [5], in experiment [6], in experiment [8] and in experiment [9] was “inactive” throughout. For the same compound, the Potency result in experiment [10], in experiment [13], in [14], in experiment [15] and in [17] was “inactive” throughout. In addition, the outcome in [4], in experiment [7], in experiment [11] and in [12] was inactive.
For the compound `CC(C)(c1ccccc1)c1ccc(Nc2ccc(C(C)(C)c3ccccc3)cc2)cc1`, the Potency entry in experiment [1], in experiment [2], in experiment [5], in experiment [6], in [8] and in [9] was “inactive” each time. The Potency result in experiment [10], in experiment [14] and in experiment [15] was “inactive” each time. The Potency in [3] was 21.7 µM (active) and 27.3 µM (active). For the same compound, the result in experiment [4] and in [11] was inactive.
`CCOc1ccc2c(c1)C(C)=CC(C)(C)N2`: the Potency result in experiment [18], in experiment [1], in experiment [2], in [3], in experiment [5] and in experiment [6] was “inactive” each time. Moreover, the Potency entry in experiment [8], in experiment [9], in experiment [10], in experiment [13], in experiment [14] and in experiment [15] was “inactive” in each case. In addition, the result in [4], in experiment [11] and in experiment [12] was inactive.
`CN(C)c1ccc2nc3ccc(=[N+](C)C)cc-3sc2c1`: the Potency was 3.35 µM (active) in experiment [1]; 11.9 µM (active) and 2.94 µM (active) and 48.6 µM (active) in experiment [16]; 10.6 µM (active) and 23.4 µM (active) and 61.1 µM (active) in [2]; 2.37 µM (active) and 830 nM (active) and 1.37 µM (active) in [3]. The compound was classed as inactive in experiment [4], in [7], in [11] and in [12]. Besides, the Potency entry in experiment [5], in [8], in [9], in experiment [10], in [14] and in [15] was “inactive” each time.
As to `c1ccc2c(c1)CCCC2C1=NCCN1` (stereo not given), the Potency result in experiment [1], in experiment [16], in experiment [2], in experiment [5], in experiment [6] and in experiment [8] was “inactive” throughout. The Potency entry in experiment [9], in [10], in experiment [13], in experiment [14] and in [15] was “inactive” in each case. For the same compound, the result in experiment [4], in experiment [7] and in experiment [11] was inactive.

For the origin of these results see PubChem BioAssay (Tox21).
